Reference: PubChem BioAssay AID1159580 (chemical genetic matrix, 2015)
Among all 5,500 compounds or so, about 2,000 (36%) were called active. Not shown: some 18% with an inconclusive outcome. Rule as the data show it: active = normalized growth mostly below about 0.91 (no sharp cut-off); inconclusive = no clear call, values can overlap the other calls; inactive = mostly above about 0.92. The list shows a part of the results.

Assay: chemical genetic growth profiling, strain panel (AID 1159580);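 also: tested at 20 µM; growth read once vehicle control cultures reached saturation at 30 °C; 1 = growth at the plate median or of vehicle wells; lower values mean less growth of the strain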
Details: S. cerevisiae deletion strains, growth OD

Measured: normalized growth

CN1CC(C(=O)NC2(C)OC3(O)C4CCCN4C(=O)C(Cc4ccccc4)N3C2=O)CC2c3cccc4[nH]cc(c34)CC21 (centres undefined)
inactive: locus YAL040C, strain CLN3, stronger effect = lower value 0.995 | locus YCL061C, strain MRC1 (second series), stronger effect = lower value 0.992 | locus YDR150W, strain NUM1, stronger effect = lower value 0.99 | locus YDR363W, strain ESC2, stronger effect = lower value 0.974 | locus YER002W, strain NOP16, stronger effect = lower value 0.988 | locus YMR263W, strain SAP30, stronger effect = lower value 0.987 | locus YMR307W, strain GAS1, stronger effect = lower value 0.965 | locus YNL128W, strain TEP1, stronger effect = lower value 0.994 | locus YNL175C, strain NOP13, stronger effect = lower value 1.01 | locus YNL197C, strain WHI3, stronger effect = lower value 0.985 | locus YNL224C, strain SQS1, stronger effect = lower value 1 | locus YOR083W, strain WHI5 (second series), stronger effect = lower value 0.98 | locus YPL055C, strain LGE1, stronger effect = lower value 0.905 | locus YPL241C, strain CIN2, stronger effect = lower value 0.995
